# Experimental data taken from paper PMC7862700, “An all-to-all approach to the identification of sequence-specific readers for epigenetic DNA modifications on cytosine”.
# Key:
# Experiment in all cases: DAPPL (digital affinity profiling via proximity ligation, sequencing); 10 mM Tris-HCl pH 7.5, 50 mM NaCl, 1 mM DTT, 4% glycerol, room temperature, 30 min; GST-TFs on glutathione beads, 16-mer random dsDNA library, 0.1% formaldehyde crosslink after washing; high values mean tight binding
# FLI1 = target: T1, FLI1 (Homo sapiens, UniProt Q01543 1-452); conditions: protein: recombinant; tags: N-terminal GST; dsDNA, one strand shown
# T1 sequence: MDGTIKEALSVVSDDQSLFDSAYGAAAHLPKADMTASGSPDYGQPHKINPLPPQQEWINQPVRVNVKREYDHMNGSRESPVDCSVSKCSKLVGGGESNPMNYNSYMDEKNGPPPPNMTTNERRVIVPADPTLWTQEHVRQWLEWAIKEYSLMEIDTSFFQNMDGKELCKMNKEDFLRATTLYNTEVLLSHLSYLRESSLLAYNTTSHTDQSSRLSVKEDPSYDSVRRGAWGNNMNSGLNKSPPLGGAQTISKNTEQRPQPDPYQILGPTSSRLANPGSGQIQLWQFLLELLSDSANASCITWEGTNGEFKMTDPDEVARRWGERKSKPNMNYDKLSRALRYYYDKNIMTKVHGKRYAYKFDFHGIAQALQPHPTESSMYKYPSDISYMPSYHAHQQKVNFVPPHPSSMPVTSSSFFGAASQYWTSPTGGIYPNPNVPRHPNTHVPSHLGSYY
# Method in brief: (§1)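 Human transcription factors were made in yeast as GST fusions, captured on glutathione beads and barcoded with DNA. With a tag-only sample included, the pool was incubated with 200 nmole of a random double-stranded 16-mer DNA library in Tris/NaCl/DTT/glycerol buffer at room temperature for 30 min, then crosslinked with 0.1% formaldehyde after washing, ligated by proximity, amplified and sequenced. For binding signal, each hexamer's read frequency for a factor is divided by its frequency for the tag-only sample.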
# ELK1 = target: T2, ELK1 (Homo sapiens, UniProt P19419 1-428); conditions: protein: recombinant; tags: N-terminal GST; dsDNA, one strand shown
# T2 sequence: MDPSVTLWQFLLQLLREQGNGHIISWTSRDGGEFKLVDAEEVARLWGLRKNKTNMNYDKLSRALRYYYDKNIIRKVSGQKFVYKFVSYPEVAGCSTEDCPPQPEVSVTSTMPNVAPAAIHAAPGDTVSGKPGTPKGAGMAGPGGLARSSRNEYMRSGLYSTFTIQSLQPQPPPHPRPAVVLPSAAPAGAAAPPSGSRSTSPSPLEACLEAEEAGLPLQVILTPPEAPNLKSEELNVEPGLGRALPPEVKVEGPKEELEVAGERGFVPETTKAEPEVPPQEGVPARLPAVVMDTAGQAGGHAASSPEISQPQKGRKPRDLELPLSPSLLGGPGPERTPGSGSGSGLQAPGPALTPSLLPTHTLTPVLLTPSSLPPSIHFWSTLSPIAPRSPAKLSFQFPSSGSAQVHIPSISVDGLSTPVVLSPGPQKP
# Method in brief: as §1
# GABPA = target: T3, GABPA (Homo sapiens, UniProt Q06546 1-454); conditions: protein: recombinant; tags: N-terminal GST; dsDNA, one strand shown
# T3 sequence: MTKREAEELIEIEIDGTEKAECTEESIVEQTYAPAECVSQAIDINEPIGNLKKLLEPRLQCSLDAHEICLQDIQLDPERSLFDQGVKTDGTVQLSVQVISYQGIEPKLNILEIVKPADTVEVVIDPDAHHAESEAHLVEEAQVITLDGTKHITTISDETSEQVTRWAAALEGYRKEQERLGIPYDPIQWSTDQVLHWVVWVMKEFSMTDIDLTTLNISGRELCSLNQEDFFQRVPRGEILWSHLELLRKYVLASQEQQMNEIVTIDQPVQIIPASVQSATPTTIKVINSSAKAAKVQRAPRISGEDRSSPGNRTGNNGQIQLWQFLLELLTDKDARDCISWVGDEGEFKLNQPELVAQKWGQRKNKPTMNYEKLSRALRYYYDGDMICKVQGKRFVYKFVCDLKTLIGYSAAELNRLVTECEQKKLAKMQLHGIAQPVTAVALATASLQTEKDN
# Method in brief: as §1
# ERG = target: T4, ERG (Homo sapiens, UniProt P11308 1-479); conditions: protein: recombinant; tags: N-terminal GST; dsDNA, one strand shown
# T4 sequence: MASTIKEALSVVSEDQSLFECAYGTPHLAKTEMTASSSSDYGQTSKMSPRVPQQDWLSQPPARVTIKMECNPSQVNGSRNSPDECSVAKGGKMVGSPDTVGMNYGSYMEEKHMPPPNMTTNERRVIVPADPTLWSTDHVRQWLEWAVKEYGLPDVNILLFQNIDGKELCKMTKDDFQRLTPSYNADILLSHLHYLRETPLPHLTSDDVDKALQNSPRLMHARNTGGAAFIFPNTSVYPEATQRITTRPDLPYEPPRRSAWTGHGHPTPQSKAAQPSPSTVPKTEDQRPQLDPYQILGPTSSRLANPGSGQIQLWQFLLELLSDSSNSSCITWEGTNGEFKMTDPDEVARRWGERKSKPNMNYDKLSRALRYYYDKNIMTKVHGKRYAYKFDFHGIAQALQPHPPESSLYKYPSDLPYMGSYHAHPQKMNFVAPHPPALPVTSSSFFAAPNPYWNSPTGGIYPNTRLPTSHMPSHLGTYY
# Method in brief: as §1
# ELF1 = ELF1 (Homo sapiens, UniProt P32519 1-619); conditions: protein: recombinant; tags: N-terminal GST; dsDNA, one strand shown
# Sequence of ELF1 (P32519 whole entry): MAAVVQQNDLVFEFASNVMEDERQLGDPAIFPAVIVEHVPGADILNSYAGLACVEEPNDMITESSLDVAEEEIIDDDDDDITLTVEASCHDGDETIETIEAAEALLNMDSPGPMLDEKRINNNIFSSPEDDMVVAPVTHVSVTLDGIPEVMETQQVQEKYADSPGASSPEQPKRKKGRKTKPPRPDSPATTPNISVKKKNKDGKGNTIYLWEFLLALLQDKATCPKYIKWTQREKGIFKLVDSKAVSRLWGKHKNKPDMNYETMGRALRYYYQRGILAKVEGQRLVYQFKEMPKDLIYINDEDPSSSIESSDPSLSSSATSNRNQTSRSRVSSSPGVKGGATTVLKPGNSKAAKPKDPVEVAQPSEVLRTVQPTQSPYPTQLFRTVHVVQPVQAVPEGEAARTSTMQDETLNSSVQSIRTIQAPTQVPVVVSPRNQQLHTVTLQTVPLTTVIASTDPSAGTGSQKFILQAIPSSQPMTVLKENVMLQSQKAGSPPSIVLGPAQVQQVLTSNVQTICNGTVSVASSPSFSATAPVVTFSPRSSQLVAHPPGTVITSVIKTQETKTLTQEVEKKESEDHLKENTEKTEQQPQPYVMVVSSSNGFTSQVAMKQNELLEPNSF
# Method in brief: as §1
# EHF = target: T5, EHF (Homo sapiens, UniProt Q9NZC4 1-300); conditions: protein: recombinant; tags: N-terminal GST; dsDNA, one strand shown
# T5 sequence: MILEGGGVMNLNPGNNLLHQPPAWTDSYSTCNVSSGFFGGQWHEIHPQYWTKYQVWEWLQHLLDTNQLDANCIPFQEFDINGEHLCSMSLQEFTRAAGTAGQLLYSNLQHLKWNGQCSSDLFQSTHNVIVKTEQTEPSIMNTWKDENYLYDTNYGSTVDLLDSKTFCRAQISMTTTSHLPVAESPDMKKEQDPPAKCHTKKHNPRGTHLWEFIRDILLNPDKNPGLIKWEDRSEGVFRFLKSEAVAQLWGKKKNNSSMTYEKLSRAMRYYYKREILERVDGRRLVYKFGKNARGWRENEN
# Method in brief: as §1
# SPI1 = SPI1 (Homo sapiens, UniProt P17947 1-270); conditions: protein: recombinant; tags: N-terminal GST; dsDNA, one strand shown
# Method in brief: as §1
# SPIB = SPIB (Homo sapiens, UniProt Q01892 1-262); conditions: protein: recombinant; tags: N-terminal GST; dsDNA, one strand shown
# Sequence of SPIB (Q01892 whole entry): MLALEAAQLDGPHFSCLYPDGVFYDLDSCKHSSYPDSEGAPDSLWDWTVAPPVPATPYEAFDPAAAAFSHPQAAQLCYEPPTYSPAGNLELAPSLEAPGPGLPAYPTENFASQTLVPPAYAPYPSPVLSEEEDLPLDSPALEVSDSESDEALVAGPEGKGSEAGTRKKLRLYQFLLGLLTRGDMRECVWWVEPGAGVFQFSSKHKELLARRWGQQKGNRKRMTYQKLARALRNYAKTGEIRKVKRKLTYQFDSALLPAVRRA
# Method in brief: as §1
# ELK3 = target: T6, ELK3 (Homo sapiens, UniProt P41970 1-407); conditions: protein: recombinant; tags: N-terminal GST; dsDNA, one strand shown
# T6 sequence: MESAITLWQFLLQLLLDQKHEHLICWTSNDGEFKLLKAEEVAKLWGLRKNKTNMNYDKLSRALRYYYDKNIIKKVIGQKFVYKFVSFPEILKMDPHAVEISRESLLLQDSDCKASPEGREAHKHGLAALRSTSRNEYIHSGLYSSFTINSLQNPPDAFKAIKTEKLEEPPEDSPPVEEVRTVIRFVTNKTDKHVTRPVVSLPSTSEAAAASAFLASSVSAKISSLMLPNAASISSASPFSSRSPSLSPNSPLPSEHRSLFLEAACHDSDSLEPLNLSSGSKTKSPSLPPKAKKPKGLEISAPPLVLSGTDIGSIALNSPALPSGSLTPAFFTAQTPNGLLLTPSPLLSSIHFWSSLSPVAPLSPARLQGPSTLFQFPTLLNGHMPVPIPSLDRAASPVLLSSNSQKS
# Method in brief: as §1
# FEV = target: T7, FEV (Homo sapiens, UniProt Q99581 1-238); conditions: protein: recombinant; tags: N-terminal GST; dsDNA, one strand shown
# T7 sequence: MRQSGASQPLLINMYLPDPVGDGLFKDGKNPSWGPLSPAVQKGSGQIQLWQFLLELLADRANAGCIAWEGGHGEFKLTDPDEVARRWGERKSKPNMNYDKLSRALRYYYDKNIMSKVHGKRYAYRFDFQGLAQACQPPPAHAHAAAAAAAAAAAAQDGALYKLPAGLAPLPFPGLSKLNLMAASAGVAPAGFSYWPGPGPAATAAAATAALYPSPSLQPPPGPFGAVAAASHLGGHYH
# Method in brief: as §1
# ETV5 = ETV5 (Homo sapiens, UniProt P41161 1-510); conditions: protein: recombinant; tags: N-terminal GST; dsDNA, one strand shown
# Sequence of ETV5 (P41161 whole entry): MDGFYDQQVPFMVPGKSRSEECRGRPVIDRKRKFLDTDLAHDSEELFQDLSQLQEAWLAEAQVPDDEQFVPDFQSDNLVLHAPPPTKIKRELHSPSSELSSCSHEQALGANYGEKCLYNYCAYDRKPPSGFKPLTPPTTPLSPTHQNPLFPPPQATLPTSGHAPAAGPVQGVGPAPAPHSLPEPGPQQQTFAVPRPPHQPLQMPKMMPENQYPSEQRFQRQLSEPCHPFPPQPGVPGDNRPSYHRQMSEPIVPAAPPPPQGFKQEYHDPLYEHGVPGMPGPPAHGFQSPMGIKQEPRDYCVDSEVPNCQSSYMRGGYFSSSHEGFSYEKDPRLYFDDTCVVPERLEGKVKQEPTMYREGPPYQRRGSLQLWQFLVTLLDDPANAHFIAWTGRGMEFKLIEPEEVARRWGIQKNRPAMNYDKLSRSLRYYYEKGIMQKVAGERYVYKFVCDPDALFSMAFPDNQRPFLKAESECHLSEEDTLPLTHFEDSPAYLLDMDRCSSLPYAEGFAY
# Method in brief: as §1
# HSF1 = HSF1 (Homo sapiens, UniProt Q00613 1-529); conditions: protein: recombinant; tags: N-terminal GST; chain copies: 3; dsDNA, one strand shown
# Sequence of HSF1 (Q00613 whole entry): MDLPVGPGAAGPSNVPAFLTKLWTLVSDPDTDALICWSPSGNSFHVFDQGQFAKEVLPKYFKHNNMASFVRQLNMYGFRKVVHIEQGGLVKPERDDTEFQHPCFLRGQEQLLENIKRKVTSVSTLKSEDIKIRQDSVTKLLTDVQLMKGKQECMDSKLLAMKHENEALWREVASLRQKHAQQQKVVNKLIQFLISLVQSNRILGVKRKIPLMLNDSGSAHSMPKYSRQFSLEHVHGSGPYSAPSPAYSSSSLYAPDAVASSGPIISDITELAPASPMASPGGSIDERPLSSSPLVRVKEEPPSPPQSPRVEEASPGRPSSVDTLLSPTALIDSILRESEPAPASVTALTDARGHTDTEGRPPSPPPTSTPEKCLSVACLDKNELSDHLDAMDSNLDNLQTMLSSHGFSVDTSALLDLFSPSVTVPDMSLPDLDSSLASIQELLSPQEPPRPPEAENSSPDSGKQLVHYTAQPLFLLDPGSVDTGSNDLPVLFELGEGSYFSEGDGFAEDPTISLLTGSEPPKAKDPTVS
# Method in brief: as §1
# SPIC = target: T8, SPIC (Homo sapiens, UniProt Q8N5J4 1-248); conditions: protein: recombinant; tags: N-terminal GST; dsDNA, one strand shown
# T8 sequence: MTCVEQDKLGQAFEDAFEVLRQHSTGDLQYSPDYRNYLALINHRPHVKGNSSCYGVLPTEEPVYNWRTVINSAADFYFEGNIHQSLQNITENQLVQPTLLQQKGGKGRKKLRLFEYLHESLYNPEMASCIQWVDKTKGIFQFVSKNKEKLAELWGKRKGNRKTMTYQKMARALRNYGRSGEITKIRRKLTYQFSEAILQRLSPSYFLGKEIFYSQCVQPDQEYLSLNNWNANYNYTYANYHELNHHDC
# Method in brief: as §1
# ELF4 = ELF4 (Homo sapiens, UniProt Q99607 1-663); conditions: protein: recombinant; tags: N-terminal GST; dsDNA, one strand shown
# Sequence of ELF4 (Q99607 whole entry): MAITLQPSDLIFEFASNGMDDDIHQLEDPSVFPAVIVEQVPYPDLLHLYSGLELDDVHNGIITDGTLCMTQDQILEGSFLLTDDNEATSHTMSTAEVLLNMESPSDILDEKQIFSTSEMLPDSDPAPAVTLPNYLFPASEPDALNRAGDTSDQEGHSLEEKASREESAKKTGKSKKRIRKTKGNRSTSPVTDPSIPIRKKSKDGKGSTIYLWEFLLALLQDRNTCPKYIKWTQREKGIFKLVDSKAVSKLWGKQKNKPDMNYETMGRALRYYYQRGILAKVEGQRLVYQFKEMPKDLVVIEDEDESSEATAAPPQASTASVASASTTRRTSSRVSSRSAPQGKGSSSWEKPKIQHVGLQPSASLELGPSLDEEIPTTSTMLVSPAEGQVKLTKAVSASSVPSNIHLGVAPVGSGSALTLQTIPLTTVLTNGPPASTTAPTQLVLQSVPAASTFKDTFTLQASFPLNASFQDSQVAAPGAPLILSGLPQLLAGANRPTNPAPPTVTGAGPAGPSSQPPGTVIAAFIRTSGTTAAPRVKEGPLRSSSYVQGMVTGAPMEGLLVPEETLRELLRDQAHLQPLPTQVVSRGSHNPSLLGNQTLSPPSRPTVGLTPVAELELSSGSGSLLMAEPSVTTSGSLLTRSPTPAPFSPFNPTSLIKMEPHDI
# Method in brief: as §1
# ELK4 = target: T9, ELK4 (Homo sapiens, UniProt P28324-2 1-405); conditions: protein: recombinant; tags: N-terminal GST; dsDNA, one strand shown
# T9 sequence: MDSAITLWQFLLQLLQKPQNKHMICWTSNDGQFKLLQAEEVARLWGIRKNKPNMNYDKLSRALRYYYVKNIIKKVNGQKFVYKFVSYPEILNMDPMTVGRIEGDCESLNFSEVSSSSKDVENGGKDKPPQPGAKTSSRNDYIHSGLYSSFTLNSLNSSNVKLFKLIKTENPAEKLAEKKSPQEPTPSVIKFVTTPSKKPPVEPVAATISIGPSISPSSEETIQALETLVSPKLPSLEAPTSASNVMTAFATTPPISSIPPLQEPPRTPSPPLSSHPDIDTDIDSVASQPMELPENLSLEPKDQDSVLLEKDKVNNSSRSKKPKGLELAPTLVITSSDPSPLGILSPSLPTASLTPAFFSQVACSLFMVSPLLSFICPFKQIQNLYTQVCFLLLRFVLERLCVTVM
# Method in brief: as §1
# ETV2 = target: T10, ETV2 (Homo sapiens, UniProt O00321 1-342); conditions: protein: recombinant; tags: N-terminal GST; dsDNA, one strand shown
# T10 sequence: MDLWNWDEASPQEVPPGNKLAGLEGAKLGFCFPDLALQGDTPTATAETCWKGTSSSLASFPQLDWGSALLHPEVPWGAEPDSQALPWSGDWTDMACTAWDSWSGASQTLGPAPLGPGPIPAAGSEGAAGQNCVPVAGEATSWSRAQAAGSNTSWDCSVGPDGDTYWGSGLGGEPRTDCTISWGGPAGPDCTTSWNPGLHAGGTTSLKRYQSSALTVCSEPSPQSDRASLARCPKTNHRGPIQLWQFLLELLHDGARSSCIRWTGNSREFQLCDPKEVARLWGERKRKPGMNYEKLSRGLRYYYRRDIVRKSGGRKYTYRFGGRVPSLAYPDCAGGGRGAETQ
# Method in brief: as §1
# ELF3 = target: T11, ELF3 (Homo sapiens, UniProt P78545 1-371); conditions: protein: recombinant; tags: N-terminal GST; dsDNA, one strand shown
# T11 sequence: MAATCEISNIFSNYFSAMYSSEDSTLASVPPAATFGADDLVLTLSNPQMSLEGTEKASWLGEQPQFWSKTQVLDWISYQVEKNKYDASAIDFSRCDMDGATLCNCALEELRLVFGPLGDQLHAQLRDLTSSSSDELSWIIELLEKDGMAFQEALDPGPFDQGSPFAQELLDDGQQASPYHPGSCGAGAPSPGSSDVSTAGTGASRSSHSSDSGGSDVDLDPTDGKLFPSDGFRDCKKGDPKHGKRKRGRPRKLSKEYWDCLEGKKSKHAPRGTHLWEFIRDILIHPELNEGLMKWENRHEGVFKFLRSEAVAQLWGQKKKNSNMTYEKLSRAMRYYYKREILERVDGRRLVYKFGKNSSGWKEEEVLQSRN
# Method in brief: as §1
# CRX = CRX (Homo sapiens, UniProt O43186 1-299); conditions: protein: recombinant; tags: N-terminal GST; dsDNA, one strand shown
# Sequence of CRX (O43186 whole entry): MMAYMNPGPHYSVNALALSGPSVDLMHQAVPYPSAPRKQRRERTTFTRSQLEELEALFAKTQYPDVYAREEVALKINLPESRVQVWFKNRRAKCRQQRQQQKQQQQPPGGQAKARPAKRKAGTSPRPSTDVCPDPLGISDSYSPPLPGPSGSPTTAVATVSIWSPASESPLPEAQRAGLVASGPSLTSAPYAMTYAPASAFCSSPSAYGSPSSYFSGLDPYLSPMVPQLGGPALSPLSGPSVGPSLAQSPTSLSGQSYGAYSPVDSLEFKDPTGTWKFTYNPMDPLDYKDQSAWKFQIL
# Method in brief: as §1
# ETV1 = ETV1 (Homo sapiens, UniProt P50549 1-477); conditions: protein: recombinant; tags: N-terminal GST; dsDNA, one strand shown
# Sequence of ETV1 (P50549 whole entry): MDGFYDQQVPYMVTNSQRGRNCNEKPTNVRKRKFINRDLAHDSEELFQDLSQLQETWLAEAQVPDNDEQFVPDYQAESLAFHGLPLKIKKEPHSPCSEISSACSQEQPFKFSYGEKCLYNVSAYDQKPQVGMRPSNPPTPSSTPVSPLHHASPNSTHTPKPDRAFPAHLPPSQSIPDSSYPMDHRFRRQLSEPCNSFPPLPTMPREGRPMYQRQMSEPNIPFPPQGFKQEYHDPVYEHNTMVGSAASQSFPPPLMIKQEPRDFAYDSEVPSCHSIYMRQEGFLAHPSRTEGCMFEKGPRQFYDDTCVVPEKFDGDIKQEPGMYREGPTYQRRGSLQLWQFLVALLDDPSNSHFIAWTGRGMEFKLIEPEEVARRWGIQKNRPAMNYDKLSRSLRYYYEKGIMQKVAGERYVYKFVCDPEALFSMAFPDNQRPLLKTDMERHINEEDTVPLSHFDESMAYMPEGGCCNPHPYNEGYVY
# Method in brief: as §1
sequence,measurement,setting,value
ATTATC,binding signal,FLI1,"1.35 fold enrichment (6-mer frequency, TF over GST control)"
same,binding signal,ELK1,"1.35 fold enrichment (6-mer frequency, TF over GST control)"
same,binding signal,GABPA,"1.34 fold enrichment (6-mer frequency, TF over GST control)"
same,binding signal,ERG,"1.32 fold enrichment (6-mer frequency, TF over GST control)"
same,binding signal,ELF1,"1.29 fold enrichment (6-mer frequency, TF over GST control)"
same,binding signal,EHF,"1.28 fold enrichment (6-mer frequency, TF over GST control)"
same,binding signal,SPI1,"1.35 fold enrichment (6-mer frequency, TF over GST control)"
same,binding signal,SPIB,"1.27 fold enrichment (6-mer frequency, TF over GST control)"
same,binding signal,ELK3,"1.32 fold enrichment (6-mer frequency, TF over GST control)"
same,binding signal,FEV,"1.29 fold enrichment (6-mer frequency, TF over GST control)"
same,binding signal,ETV5,"1.26 fold enrichment (6-mer frequency, TF over GST control)"
same,binding signal,HSF1,"2.51 fold enrichment (6-mer frequency, TF over GST control)"
same,binding signal,SPIC,"1.34 fold enrichment (6-mer frequency, TF over GST control)"
same,binding signal,ELF4,"1.32 fold enrichment (6-mer frequency, TF over GST control)"
same,binding signal,ELK4,"1.39 fold enrichment (6-mer frequency, TF over GST control)"
same,binding signal,ETV2,"1.38 fold enrichment (6-mer frequency, TF over GST control)"
same,binding signal,ELF3,"1.39 fold enrichment (6-mer frequency, TF over GST control)"
same,binding signal,CRX,"3.86 fold enrichment (6-mer frequency, TF over GST control)"
same,binding signal,ETV1,"1.31 fold enrichment (6-mer frequency, TF over GST control)"
